The text below walks through data of PubChem BioAssay AID1347076 (National Center for Advancing Translational Sciences (NCATS), 2019).

About 13,000 (3.2%) of roughly 400,000 compounds were called active. Another 18% or so got no clear call; they are omitted. Shown is part of a subset that was picked to be rich in actives. Values without a mark were called inactive. The call rests on the fitted dose curve; in most records, active means well fitted cell-killing curve with a large enough effect; inconclusive means small, poorly fitted or top-dose-only effect, or effect the other way; inactive means flat fitted curve, though single readings scatter.
On the % scale 0 is the no-effect control and ±100 the full control effect; potency means the concentration at half of the fitted maximal effect.

This assay can be described thus: qHTS assay for MDR1-selective chemotherapeutics: Primary screen using the drug-selected MDR subline cells KB-V1. Further: nearly all actives have a fitted effect of over 60% in size. The note with it: KB-V1 MDR cells viability, CellTiter-Glo, 72 h; series mostly up to 46.1 µM; activity change, negative = cytotoxicity: at the top concentration. In short, it runs like this:
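Compound-treated KB-V1 multidrug-resistant cells, 72 h, 37 degrees C; viability by CellTiter-Glo. Fitted qHTS curves give the values.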
In the case of `O=C(COc1ccccc1F)NC1CC1`, the “activity change, negative = cytotoxicity” value is -1.57%.

Consider `Cc1ccccc1NC(=O)Cn1cc(C(=O)c2cccs2)c2ccccc21`, for which the “activity change, negative = cytotoxicity” value is -23.2%.

With `Cc1cc(C)cc(-n2c(SCC(=O)NCC3CCCO3)nc3c([nH]c4ccccc43)c2=O)c1` (stereo not drawn), the “activity change, negative = cytotoxicity” value was 3.92%.

For the molecule `CCCC(=O)Nc1ccc(Cl)c(NC(=O)c2ccc(Br)o2)c1`, the Potency is 20.6 µM (active).

With `Cc1ccc(Cc2c(-c3ccco3)nc3ccc(Cl)cn23)cc1`, the “activity change, negative = cytotoxicity” value was -9.86%.

In the case of `O=S(=O)(NCC(c1ccco1)N1CCOCC1)c1cc(F)ccc1F` (stereo not drawn), the “activity change, negative = cytotoxicity” value was 8.46%.

For the molecule `O=C(NCc1ccc(F)cc1)c1ccc2nc(N3CCCCC3)sc2c1`, the “activity change, negative = cytotoxicity” value is -6.93%.

Take `O=C(CSc1nc2ccccc2c(=O)n1-c1ccc(F)cc1)NC1CC1`: the “activity change, negative = cytotoxicity” value is -24.6%.

With `Cc1ccc([C@@H]2CC(=O)[C@@H]3CN(S(=O)(=O)c4ccc(C)cc4)[C@H](c4ccccc4F)C[C@@H]3N2S(=O)(=O)c2ccc(Cl)cc2)cc1`, the “activity change, negative = cytotoxicity” value is 2.77%.

Regarding `COc1ccc(Br)cc1C(=O)NC(=S)Nc1cc(-c2nc3ccccc3[nH]2)ccc1C`, the “activity change, negative = cytotoxicity” value was -18.6%.

For the molecule `Cc1cc(Nc2ccc(Br)cc2)nc2ccccc12`, the “activity change, negative = cytotoxicity” value is 0%.

Turning to `CC(=O)Nc1ccc(CNc2nc(NCCN(C)C)nc3cc(-c4ccccc4)sc23)cc1`, the “activity change, negative = cytotoxicity” value was 16.7%.

`O=C(/C=C/[C@H]1O[C@@H](n2ccc(=O)[nH]c2=O)[C@H](O)[C@@H]1O)NCc1ccccn1`: the “activity change, negative = cytotoxicity” value is -12.4%.

With `O=C(CCc1nc(CN2CCN(S(=O)(=O)c3ccc(F)cc3)CC2)no1)N1CCCCC1`, the “activity change, negative = cytotoxicity” value was 3.75%.

`CC1(C(=O)Nc2cccc(Oc3ccccc3)c2)CCN1Cc1ccccc1Cl` (stereo not drawn): the “activity change, negative = cytotoxicity” value is -7.82%.

As for `CC1(C)CC(=O)c2cc(C(=O)NCc3ccccc3)c(=O)[nH]c2C1`, the “activity change, negative = cytotoxicity” value is 20.8%.

Regarding `CCc1ccc(N(CC(=O)Nc2sc3c(c2C(=O)OC)CCCC3)S(C)(=O)=O)cc1`, the Potency was 9.2 µM (active).

Regarding `O=C1NC(=Nc2ccc(Cl)cc2)SC1Cc1cccc(Cl)c1Cl` (stereo not drawn), the “activity change, negative = cytotoxicity” value was -12.8%.

For `CC(=O)N1Cc2cc(C(=O)NCc3cccc(F)c3)nc(-c3cccc(C4=CCCCC4)c3)c2[C@H]1CCO`, the “activity change, negative = cytotoxicity” value was -10.4%.

As to `CCOC(=O)c1c(-c2ccc(OC)cc2)oc2ccc(OCc3ccc(C(=O)OC)cc3)cc12`, the “activity change, negative = cytotoxicity” value is 1.92%.

As for `CCN(c1ccccc1)S(=O)(=O)c1ccc(NC(=O)C(C)(C)C)cc1`, the Potency was 11.6 µM (active).

As to `O=CNc1cc(-c2ccc(C(=O)N3CCOCC3)cc2)cn2c(-c3ccc(F)cc3)cnc12`, the “activity change, negative = cytotoxicity” value was -18%.

Take `COc1cccc(CNC(=O)Cc2csc3nc(-c4ccccc4)cn23)c1`: the “activity change, negative = cytotoxicity” value was 2.91%.

Take `CCCCNS(=O)(=O)CCNCc1ccccc1OC`: the “activity change, negative = cytotoxicity” value is -3.58%.

Take `O=C(NCc1ccncc1)NC12CC3CC(CC(C3)C1)C2`: the “activity change, negative = cytotoxicity” value is 0%.

On to `COc1cccc(NC(=O)C2(C)CCN2C(=O)CCC2CCCC2)c1` (stereo not drawn), for which the “activity change, negative = cytotoxicity” value was -2.07%.

As for `CCCN(CC(=O)NC(=O)NC1CCCCC1)CC(=O)Nc1cc(Cl)ccc1Cl`, the Potency was 4.11 µM (active).

For the molecule `COc1ccc2[nH]c(=O)c(CN(Cc3nnnn3CCc3ccccc3)CC3CCCO3)cc2c1` (stereo not drawn), the “activity change, negative = cytotoxicity” value is -18.1%.

`CN(C)c1nc(-c2cccnc2)nc(-c2ccc(Cl)cc2)c1C#N`: the “activity change, negative = cytotoxicity” value is -19.1%.

On to `N#Cc1ccc(-c2ccc3nccn3c2)cc1`, for which the “activity change, negative = cytotoxicity” value was -0.62%.

With `COc1cc(C(C)=O)ccc1OC(C)C(=O)Nc1ccc(S(=O)(=O)N2CCCC2)cc1` (stereo not drawn), the “activity change, negative = cytotoxicity” value was 0%.

`O=C(Nc1ccccc1N1CCN(c2ccccc2)CC1)c1cccc(F)c1`: the Potency was 11.6 µM (active).

In the case of `COc1cccc(-c2cnc(C(O)c3ccccc3OC)[nH]2)c1` (stereo not drawn), the “activity change, negative = cytotoxicity” value was 14.8%.

Regarding `CC(C)(C)N1C(=O)c2c(C(=O)OCc3ccccc3)[nH]c(-c3ccccc3)c2C1=O`, the “activity change, negative = cytotoxicity” value was 0.678%.

For `CC(Nc1nc(C(F)(F)F)nc2ccccc12)c1cccs1` (stereo not drawn), the “activity change, negative = cytotoxicity” value is -18.5%.

Regarding `COc1cccc(NC(=O)C2(C)CCN2Cc2ccccc2Cl)c1` (stereo not drawn), the “activity change, negative = cytotoxicity” value was -11.7%.

As to `CC12CCC(C(=O)N(c3cccc(Cl)c3)C1=O)C2(C)C` (stereo not drawn), the “activity change, negative = cytotoxicity” value was -8.2%.

`CCOc1ccccc1CNC(=O)c1cnc2c(-c3ccc(OCC)c(OCC)c3)c(C)nn2c1C`: the “activity change, negative = cytotoxicity” value was 0.381%.

Turning to `Cn1cccc1/C=N/NC(=O)c1ccc(OC(F)(F)C(F)F)cc1`, the “activity change, negative = cytotoxicity” value was 13.2%.

As to `O=C(Nc1ccn(Cc2ccccc2)n1)c1cccc(F)c1`, the “activity change, negative = cytotoxicity” value is 0%.

Regarding `Clc1ccccc1SCc1nc2ccccc2[nH]1`, the Potency is 20.6 µM (active).

Take `CCOC(=O)c1cccc(NC(=O)CCc2c(C)nc3ncnn3c2C)c1`: the “activity change, negative = cytotoxicity” value is -2.85%.

`CCc1cc2c(N3CCN(c4nnc(CC)s4)CC3)ncnc2s1`: the Potency was 3.66 µM (active).

For `N#CC1=C(SCc2ccccc2)NC(=O)C(C#N)C12CCCC2` (stereo not drawn), the Potency was 14.6 µM (active).

`Cc1nc2c(OCC(=O)C(C)(C)C)cccn2c1N(C)Cc1cccs1`: the “activity change, negative = cytotoxicity” value is -14.1%.

As for `COc1cc(-c2nnc(NC(=O)CS(=O)(=O)c3ccc(Cl)cc3)o2)cc(OC)c1OC`, the “activity change, negative = cytotoxicity” value was -2.72%.

`O=[N+]([O-])c1ccc(C(S(=O)(=O)Cc2ccccc2)S(=O)(=O)Cc2ccccc2)cc1`: the “activity change, negative = cytotoxicity” value was -7.5%.

As to `CN(C)C1=C2C=CC=CC2/C(=C2/C=Cc3ccccc32)C=C1` (stereo not drawn), the “activity change, negative = cytotoxicity” value was 6.11%.
